Measured values from PubChem BioAssay (Tox21).
Inconclusive results are not listed. Where a structure was tested more than once in an assay, its records may differ in their call. Activity calls are given as the source filed them. Calls follow the shape of the full dose curve.

Assay: qHTS assay to identify small molecule agonists of the hypoxia (HIF-1) signaling pathway - cell viability counter screen (AID 1224844); also: nearly all actives have a fitted effect of over 50% in size
Details: HRE-bla ME-180 viability, CellTiter-Glo luminescence, 17 h; series mostly up to 76.8 µM; activity change, negative = cytotoxicity: at the top concentration
Source text: National Center for Advancing Translational Sciences [NCATS]
NIH Chemical Genomics Center [NCGC]
U.S. Environmental Protection Agency [EPA]
National Institutes of Environmental Health Sciences [NIEHS]
National Toxicology Program [NTP]
U.S. Food and Drug Administration [FDA]
Hypoxia-inducible factor-1 (HIF-1) is the major hypoxia-regulated transcription factor that controls cellular responses to low oxygen concentration. HIF-1 is composed of two subunits: hypoxia responsive HIF-1-alpha and constitutively expressed HIF-1-beta, which is also known as aryl hydrocarbon receptor nuclear translocator. During hypoxic conditions, HIF-1-alpha heterodimerizes with HIF-1-beta and translocates into the nucleus where the HIF-1 complex binds to the hypoxia-response element (HRE) and activates expression of target genes such as VEGF (vascular endothelial growth factor). The HIF-1 pathway is essential to normal growth and development, and is involved in the pathophysiology of cancer, inflammation, and ischemia.
Using a beta-lactamase reporter-gene under control of the hypoxia response element, a cell-based assay [CellSensor(TM) HRE-bla ME-180 from Life Technologies, Carlsbad, CA] was used to measure hypoxia-induced signaling. Tox21 10K library compounds were measured for their ability to induce the reporter gene activity. The cytotoxicity of the Tox21 compound library against HRE-bla ME-180 cell line was tested in parallel by measuring cell viability using CellTiter-Glo assay (Promega, Madison, WI) in the same assay wells.
Tox21 Assay Protocol Summary:
HRE-bla ME-180 cells were dispensed at 2,000 cells per well in 6 uL of assay medium containing 0.5% dialyzed FBS into black wall/clear-bottom 1536-well plates using a Multidrop Combi (Thermo Scientific, Waltham, MA) dispenser. After the assay plates were incubated at 37C and 5% CO2 for 5 hrs, 23 nL of compounds dissolved in DMSO, positive controls or DMSO only was transferred to each well of the assay plate using a Pintool station (Kalypsys, San Diego, CA). The assay plates were incubated at 37C and 5% CO2 for 17 hrs. One uL of LiveBLAzerTM B/G FRET substrate (CCF4-AM) (Life Technologies) was added to each well using a Flying Reagent Dispenser (FRD, Aurora Discovery, San Diego, CA). After 2 hr incubation at room temperature, fluorescence intensity (405 nm excitation, 460 nm and 530 nm emissions) was measured using an Envision plate reader (PerkinElmer, Shelton, CT). For cytotoxicity, 4 ul/well of CellTiter-Glo reagent was added into the assay plates using an FRD. After 30 min incubation at room temperature, the luminescence intensity was measured using a ViewLux plate reader (PerkinElmer).
% is scaled to controls: 0 for no effect and ±100 for the full control effect; potency is read from the fitted curve at half-maximal effect.

Compound | Potency | activity change, negative = cytotoxicity
Clc1ccc(C(c2ccccc2Cl)C(Cl)Cl)cc1 (stereo not given) | 54.9 µM (active) | 
O=C1NC2CCCCN2C12CCN(CCCN1c3ccccc3CCc3ccc(Cl)cc31)CC2 (stereo not given) |  | -21.8% [at 35.3 µM] (inactive)
OCCCc1cccnc1 |  | 3.81% (inactive)
COC(=O)C1=C(C)NC(C)=C(C(=O)OCCCN2CCC(c3ccccc3)(c3ccccc3)CC2)C1c1cccc([N+](=O)[O-])c1 (stereo not given) | 21.3 µM (active) | 
Cc1ccc(O)cn1 |  | 4.62% (inactive)
CCOC(=O)N1CCC(=C2c3ccc(Cl)cc3CCc3cccnc32)CC1 | 54.9 µM (active) and inactive | 
O=S(=O)(O)CCCN1CCOCC1 |  | 6.36% (inactive)
Cc1cccc(C)n1 |  | 3.1% (inactive)
Clc1cc(Cl)c(-c2c(Cl)c(Cl)cc(Cl)c2Cl)cc1Cl |  | 18.2% [at 35.3 µM] (inactive)
CC(=O)O[C@@H]1C[C@@H]2CC[C@@]1(C)C2(C)C |  | 6.7% (inactive)
CC(C)CCOCCC(C)C |  | 2.27% (inactive)
C/C=C/C(=O)Oc1c(CCCCCC(C)C)cc([N+](=O)[O-])cc1[N+](=O)[O-] | 17.4 µM (active) | 
Clc1ccc(C(Cn2ccnc2)OCc2c(Cl)cccc2Cl)c(Cl)c1 (stereo not given) | 23.9 µM (active) | 
N#CSCSc1nc2ccccc2s1 | 6.92 µM (active) | 
CC[N+](CC)(CC)Cc1ccccc1 |  | -1.78% (inactive)
Nc1ncnc2c1ncn2[C@@H]1O[C@H](COP(=O)(O)O)[C@@H](O)[C@H]1O |  | 8.24% [at 35.3 µM] (inactive)
NCCCCCCNCCCCCCN |  | 7.51% (inactive)
CCCCCCCCCCCCCC[n+]1ccccc1 | 49 µM (active) | 
Brc1ccccn1 |  | 0.777% (inactive)
CCC(=O)OCCc1ccccc1 |  | 3.94% (inactive)

Compound | Potency | activity change, negative = cytotoxicity
CC1=CP(=O)(c2ccccc2)CC1 (stereo not given) |  | -1.38% (inactive)
CCCCOCC |  | 1.46% (inactive)
COCC(=O)O[C@]1(CCN(C)CCCc2nc3ccccc3[nH]2)CCc2cc(F)ccc2[C@@H]1C(C)C | 16.9 µM (active) | 
NC1(c2ccc(-c3nc4ccn5c(=O)[nH]nc5c4cc3-c3ccccc3)cc2)CCC1 | 2.13 µM (active) | 
O=C1c2c(O)ccc([N+](=O)[O-])c2C(=O)c2c([N+](=O)[O-])ccc(O)c21 | 6.85 µM (active) | 
CC(C)(C)c1cc(CCC(=O)NCCCCCCNC(=O)CCc2cc(C(C)(C)C)c(O)c(C(C)(C)C)c2)cc(C(C)(C)C)c1O |  | -11.2% (inactive)
CCCCCCCCCCCCCCNCCO |  | -8.6% [at 35.3 µM] (inactive)
NCCCC(O)(P(=O)(O)O)P(=O)(O)O |  | 1.72% [at 35.3 µM] (inactive)
ClC/C=C\CCl |  | 0.0926% (inactive)
C=CC(=O)OCC(O)COc1ccccc1 (stereo not given) | 38.9 µM (active) | 
CC(=O)Oc1ccc(C2(c3ccc(OC(C)=O)cc3)C(=O)Nc3ccccc32)cc1 | 0.0425 µM (active) | 
C/C=C/CO |  | 1.96% (inactive)
C[Si](C)(C)Cl |  | 0.529% (inactive)
CCC1CCCCC1 |  | 6.95% (inactive)
CC(C)=C1CC[C@@H](C)CC1=O |  | 0.25% (inactive)
CC1CCCCN1CCCOC(=O)c1ccc(OC2CCCCC2)cc1 (stereo not given) |  | 15.2% [at 35.3 µM] (inactive)
Cc1cc(=O)[nH]c(=O)[nH]1 |  | -0.584% (inactive)
C[C@@]12C(=O)OC(=O)[C@]1(C)C1CCC2O1 |  | 19% [at 35.3 µM] (inactive)
CC1(C)COCN1 |  | 5.03% (inactive)
Cc1cc(C)c(C=O)c(C)c1 |  | 1.22% (inactive)
